EBI2 block: blocks human EBI2 receptor beta-arrestin signaling; P32249; EBI2 beta-arrestin recruitment, luminescence, 7a,25-OHC stimulated; inhibition, % at 5 µM; actives 0.81% (n = 360,000); in the data active means inhibition above about 38%;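 further: enzyme fragment complementation signal reports receptor beta-arrestin coupling in cells; 0% = agonist plus DMSO wells and 100% = wells without agonist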
Target sequence (P32249 whole entry, looked up, the tested form may be a part): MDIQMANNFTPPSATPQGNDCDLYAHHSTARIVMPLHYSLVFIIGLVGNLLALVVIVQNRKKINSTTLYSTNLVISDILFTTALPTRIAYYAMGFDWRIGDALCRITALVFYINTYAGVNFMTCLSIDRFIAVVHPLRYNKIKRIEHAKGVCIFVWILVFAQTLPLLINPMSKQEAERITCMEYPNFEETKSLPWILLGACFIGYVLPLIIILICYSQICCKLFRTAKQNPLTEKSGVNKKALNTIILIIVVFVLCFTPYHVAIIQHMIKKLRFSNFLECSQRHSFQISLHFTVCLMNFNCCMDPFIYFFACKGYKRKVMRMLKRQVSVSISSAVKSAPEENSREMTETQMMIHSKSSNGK
SKKanGAS inh: SKKanGAS growth inhibition. S. pyogenes SKKanGAS, kanamycin growth, BacTiter-Glo, 6 h. inhibition, % at 7.5 µM. actives 1.3% (n = 300,000). AID 1662;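 active means mean replicate score, as percent of positive control median, at least 50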;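 further: strain carries kanamycin resistance gene driven by streptokinase promoter and grows in 40 µg/ml kanamycin; loss of luminescence reflects streptokinase promoter inhibition or plain growth inhibition; 0% = median of DMSO wells and 100% = positive control at its reference dose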
TIM10 inh: TIM10 yeast growth inhibition; S. cerevisiae TIM10 strain growth, BacTiter-Glo luminescence, 24 h; inhibition, % at 10 µM; actives 1.4% (n = 330,000); AID 463195;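 active means inhibition of 40% or more at the single tested concentration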;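 further: wild-type TIM10 isogenic control strain grown at permissive 25 °C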
PfHsp90 set2: growth inhibition of yeast expressing Plasmodium Hsp90. S. cerevisiae expressing PfHsp90, BacTiter-Glo ATP, 48 h; yeast lacking PDR1 and PDR3 efflux regulators. inhibition, % at 9.4 µM. actives 0.32% (n = 310,000). AID 504621;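 active means every replicate shows inhibition above about 80%, whatever the replicate mean, limit read from the data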;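 further: 0% = DMSO neutral controls and 100% = 20 µM radicicol positive controls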
tim10-1 inh: growth inhibitors of tim10-1 mutant yeast; S. cerevisiae tim10-1 ts strain growth, BacTiter-Glo, 24 h; inhibition, % at 20 µM; actives 2.2% (n = 330,000); AID 463190;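 active means inhibition of at least 40%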;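 further: mutant grown at 25 °C; 0% = DMSO wells with yeast and 100% = wells holding no yeast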
tim23-1 inh: growth inhibitors of tim23-1 mutant yeast | S. cerevisiae tim23-1 growth, BacTiter-Glo luminescence, 24 h | actives 1.3% (n = 330,000) | inhibition, % at 20 µM;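 active means growth inhibition of the mutant yeast at or above 50%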;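 further: temperature-sensitive mutant grown at 25 °C; plate controls were DMSO-treated mutant yeast for no effect and medium wells lacking yeast for full effect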
tim23-1 confirm: confirmation of tim23-1 mutant yeast growth inhibitors | inhibition, % at 20 µM | actives 83% (n = 4,400) | shares compounds with tim23-1 inh | AID 463218 | S. cerevisiae tim23-1 growth, BacTiter-Glo luminescence, 24 h;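 active means inhibition above about 39% in either of two replicate wells at 20 µM, limit read from the data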;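 further: temperature-sensitive tim23-1 mutant grown at 25 °C; 0% = DMSO wells with yeast and 100% = medium wells without yeast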
An asterisk follows results filed as active; · = not tested or not shown. In the library only some 4.7% were active in any assay of this set; here they are far more common.

SMILES	EBI2 block	SKKanGAS inh	TIM10 inh	PfHsp90 set2	tim10-1 inh	tim23-1 inh	tim23-1 confirm
CCOC(=O)C(C(=O)OCC)C(=O)c1cccc2ccc3ccccc3c12	2	·	·	·	·	·	·
O=C(Nc1nc([C@@H]2O[C@H](CO)[C@@H](O)[C@H](O)[C@H]2O)cs1)NC(c1ccccc1)c1ccccc1	-7	·	·	·	·	·	·
COC(=O)c1c(C(=O)OC)c2ccncn2c1Cl	3	-2	-2	-10	3	15	·
Cc1ccc(-c2cc(-c3cccs3)[nH]n2)c(O)c1	15	16	35	·	15	51*	34
O=C(/C(=C/O)N=Nc1ccc(Cl)cc1)c1ccncc1	17	-8	-20	-43	16	62*	57*
CCOC(=O)CSc1nc(C)cc(C)c1C(N)=O	-8	2	6	45	17	0	·
CCc1cc2c3c(c1)C(C)CC(C)(C)N3C(=O)/C2=C1\SC(=O)NC1=O (stereo not drawn)	-5	26	18	20	23	59*	50*
COc1ccc(NC(=O)/C(C#N)=C/c2cccnc2)c(OC)c1	1	16	27	29	31	50*	44*
COc1ccc(C)cc1NC(=O)C(OC(=O)c1cnc(C)cn1)c1ccccc1 (stereo not drawn)	9	10	-10	9	4	6	·
CS(=O)(=O)N(CC(=O)Nc1cccc([N+](=O)[O-])c1)c1ccccc1	-2	-9	3	-9	-1	13	·
O=C1NN=C(c2ccc(Cl)cc2)CC1c1cccc(Br)c1 (stereo not drawn)	29	-5	12	-26	36	53*	59*
NS(=O)(=O)c1ccc(CNS(=O)(=O)c2ccc3c(c2)OCCO3)cc1	-10	-3	6	-9	-7	2	·
CCOC(=O)C1=C(N)Oc2cc(O)ccc2C1c1ccc(F)cc1F (stereo not drawn)	0	0	23	14	12	56*	59*
COC(=O)Sc1nnc(-c2ccc(Br)cc2)o1	·	25	22	·	10	60*	52*
Cc1ccc(C)c(OCC(=O)O/N=C(\N)c2cccc([N+](=O)[O-])c2)c1	5	-5	22	-6	31	28	·
COc1cccc(CNn2c(-c3cccc(C)c3)nc3ccccc3c2=O)c1O	4	3	20	·	28	57*	45*
Cc1nc2oc3c(NCC4CCCO4)ncnc3c2c2c1COC(C)(C)C2 (stereo not drawn)	-3	-13	25	-12	32	19	·
CCCNC(=O)c1ccc(OC)cc1OC	6	-6	5	·	-2	4	·
O=C(COC(=O)Cc1c(F)cccc1Cl)NC1CCS(=O)(=O)C1 (stereo not drawn)	2	-7	-5	·	-5	-11	·
COc1ccc(CNC(=S)Nc2ccccc2)cc1Cl	6	2	29	2	14	65*	35
COc1ccc(-c2cc(-c3cccs3)nc3sc(C#N)c(N)c23)cc1	30	2	17	-33	35	28	·
Cc1noc(C)c1NC(=O)N(C)C[C@H]1Oc2ccc(NC(=O)Cn3cnnn3)cc2C(=O)N([C@H](C)CO)C[C@@H]1C	-2	·	-2	-20	-6	-7	·
CCOc1cc(/C=C2\COc3ccccc3C2=O)ccc1OCC(=O)N(C)C	-12	4	34	-87	30	54*	53*
On1c(-c2ccccc2)nc2ccccc21	-4	-15	-21	13	-16	0	·
O=c1c2cc(Br)ccc2nc(-c2ccccc2)n1O	-18	33	10	14	23	60*	50*
CCOc1ccccc1/C=C(\C#N)C(=O)NC1CC1	-44	-2	39	·	28	55*	52*
Cc1cc(NCc2ccccc2)nc2ccccc12	3	-7	5	-41	22	22	·
